# Assay results as given in PubChem BioAssay AID1654 (Sanford-Burnham Center for Chemical Genomics, 2009).
# About 1,500 (0.52%) of roughly 290,000 compounds were called active. No stated cut-off is given here; in the data, active means inhibition above about 50%; inactive means the rest. The entries come from a sample that favours actives as a whole.
# Target: Dual specificity protein phosphatase 3 (Homo sapiens) (UniProt P51452)
# Test: inhibition of human DUSP3 activity – biochemical, absorbance, uHTS, primary screen (AID 1654)
# [1] = recombinant VHR phosphatase, pNPP absorbance, at 13.3 µM, stronger effect = higher value
# Sequence of Dual specificity protein phosphatase 3 (Homo sapiens) (P51452 whole entry, looked up): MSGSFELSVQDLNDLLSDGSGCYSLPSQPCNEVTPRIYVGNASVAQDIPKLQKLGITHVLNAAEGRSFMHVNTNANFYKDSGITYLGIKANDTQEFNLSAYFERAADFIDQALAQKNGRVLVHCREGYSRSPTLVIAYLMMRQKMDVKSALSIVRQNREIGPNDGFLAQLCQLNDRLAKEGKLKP
structure (smiles),measurement,setting,value
CN1C2CCC1/C(=C\c1ccccc1Cl)C(=O)/C2=C\c1ccccc1Cl,inhibition,[1],-0.2% (inactive)
Cc1ccsc1/C=C1\SC(N2CCOCC2)=NC1=O,inhibition,[1],51% (active)
CCc1ccc(/C=C2\SC(N3CCOCC3)=NC2=O)cc1,inhibition,[1],19.9% (inactive)
Cc1ccc(N2CCN(C3=NC(=O)/C(=C\c4cccs4)S3)CC2)cc1,inhibition,[1],-10.9% (inactive)
O=[N+]([O-])c1cc(C(F)(F)F)ccc1NCCc1ccncc1,inhibition,[1],-7.6% (inactive)
Cc1cc(C)n2nc(C(=O)NC(C)(C)C)nc2n1,inhibition,[1],38.4% (inactive)
Cc1cc(C)n2nc(SCC(N)=O)nc2n1,inhibition,[1],24.2% (inactive)
Cc1cc(C)n2nc(CNS(=O)(=O)c3c(F)c(F)c(F)c(F)c3F)nc2n1,inhibition,[1],51.3% (active)
CCOC(=O)c1c(C)[nH]c(C2=NNC(=NC(C)COC)SC2)c1C (configuration not stated),inhibition,[1],8.2% (inactive)
Cc1ccc2oc(C(=O)N3CCN(C)C[C@@H]3C(C)C)c(C)c2c1,inhibition,"recombinant VHR phosphatase, pNPP absorbance; at 13.3 µM; stronger effect = higher value",80.7% (inactive)
same,inhibition,"recombinant VHR phosphatase, pNPP absorbance; measured here: average of confirmation repeats; at 13.3 µM; stronger effect = higher value",-20.8%
Cc1ccccc1OCC(=O)NNC(=O)c1cc(S(=O)(=O)N(C)C)ccc1N1CCCC1,inhibition,[1],-23.3% (inactive)
COCCNC(=O)c1snc2ccc(Cl)cc12,inhibition,[1],50% (active)
COCCNC(=O)c1ccc2c(c1)ncn2-c1ccc(C)c(Cl)c1,inhibition,[1],5.8% (inactive)
COCCNC(=O)c1ccc(S(=O)(=O)c2ccc(Cl)cc2)c(NC(C)=O)c1,inhibition,[1],13.8% (inactive)
Cc1ccc(C(=O)O/N=C(\N)c2ccccn2)cc1Cl,inhibition,[1],11.4% (inactive)
O=S(=O)(NCc1cccnc1)c1ccc(Br)s1,inhibition,[1],35.9% (inactive)
O=S(=O)(NCc1cccnc1)c1ccc(Cl)nc1,inhibition,[1],50.3% (active)
CC1CCN(S(=O)(=O)c2ccc(S(=O)(=O)NCc3cccnc3)cc2)CC1,inhibition,[1],40% (inactive)
Cc1ccc(NC(=O)CN(C)C(=O)COC(=O)C(C)(C)Oc2ccc(Cl)cc2)cc1,inhibition,[1],-4.4% (inactive)
CC(=O)OCCN(CCCn1c(-c2ccncc2)nc2ccccc21)c1nc(-c2ccc(C)cc2)cs1,inhibition,[1],9.5% (inactive)
COc1ccc(C(CCN(Cc2ccc(OC)c(OC)c2)C(=O)CCl)c2ccccc2)cc1 (configuration not stated),inhibition,[1],0.4% (inactive)
Cc1ccc2c(c1)C(c1ccccc1)N(C(=O)c1ccc(F)cc1)CC(=O)N2 (configuration not stated),inhibition,[1],23.9% (inactive)
Cc1ccc(/C=N/NC(=O)CSc2ccccn2)o1,inhibition,[1],-2.8% (inactive)
Cc1ccc(/C=N/NC(=O)CNC(=O)COc2ccccc2)o1,inhibition,[1],52.9% (active)
CCOc1ccccc1/C=N/NC(=O)CNC(=O)COc1ccccc1,inhibition,[1],26.2% (inactive)
CCOc1ccc(C(C(=O)NCCOC)N(CCOC)C(=O)CCC(=O)Nc2ccccn2)cc1 (configuration not stated),inhibition,[1],36.3% (inactive)
